Screens from PubChem BioAssay.
Sampled rows, rich in hits. Any-hit rate of the full collection: about 6.1%.
D1 ag = agonists of human D1 dopamine receptor. P21728. HEK293 T-REx D1 cells, calcium flux, agonist mode. activation, % at 2 µM. 360,000 tested, 1% active. AID 504660; in the data active means activation above about 30%
Target sequence (P21728 whole entry, looked up): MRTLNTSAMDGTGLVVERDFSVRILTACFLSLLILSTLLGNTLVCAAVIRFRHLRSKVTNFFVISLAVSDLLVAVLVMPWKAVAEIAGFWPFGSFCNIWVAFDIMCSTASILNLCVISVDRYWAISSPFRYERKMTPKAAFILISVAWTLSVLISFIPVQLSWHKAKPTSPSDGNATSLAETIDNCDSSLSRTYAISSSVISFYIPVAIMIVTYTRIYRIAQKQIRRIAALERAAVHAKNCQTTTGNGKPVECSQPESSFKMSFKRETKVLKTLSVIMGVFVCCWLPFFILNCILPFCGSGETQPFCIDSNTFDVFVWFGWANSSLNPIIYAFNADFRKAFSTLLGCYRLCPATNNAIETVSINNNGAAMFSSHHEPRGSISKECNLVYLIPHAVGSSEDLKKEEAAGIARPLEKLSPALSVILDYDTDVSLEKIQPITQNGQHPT
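Inducible HEK293 T-REx D1 cells, force-coupled to calcium signalling, were plated at 4000 cells/well with tetracycline and held overnight at 30 C. After no-wash calcium dye loading, compound-evoked calcium rise over 180 s flagged agonists.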
DRD3 antagonist = D3 dopamine receptor (human) antagonism. P35462. D3R cells, DiscoveRx beta-arrestin luminescence, antagonist mode; stronger effect = lower value. max response, negative = inhibition, %. 360,000 tested, 2.5% active. AID 652054; in the data active means max response below about -50%; inconclusive means no clear call, values can overlap the other calls
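Cells expressing the human receptor were seeded at 1500 cells/well, incubated overnight at 37 degrees C in 5% CO2, then exposed to library compounds with dopamine controls for 90 minutes at 37 degrees C before luminescent detection.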
D1 antagonist = blocks dopamine activation of the human D1 receptor. HEK293 TREx D1 cells, calcium flux, dopamine EC80; stronger effect = lower value. activity change, negative = inhibition, % at 10 µM. 360,000 tested, 3.2% active; in the data active means activity change below about -30%
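Using tetracycline-induced force-coupled D1 Hek293 cells and a calcium dye, signals were followed for 180 s after compound, then for 180 s after EC80 dopamine, to detect inhibitors.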
D3 ag = activates the human D3 dopamine receptor; AID 652048; D3R DiscoveRx beta-arrestin cells, luminescence, 90 min; max activation, %; 410,000 tested, 0.58% active; in the data active means max activation above about 30%
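Agonist-mode cell screen: cells plated at 1500/well and incubated overnight at 37 °C, then exposed to library compounds for 90 min at 37 °C. Detection reagent was added for 30–60 min at room temperature, and luminescence was read.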
D1 PAM = enhances dopamine response at the human D1 receptor | HEK293 TREx D1 cells, calcium flux, dopamine EC20 potentiation | potentiation, % at 10 µM | 360,000 tested, 0.036% active | AID 504651; in the data active means potentiation above about 30%
A number is an active result; i = inactive; ? = inconclusive; nt = not tested or not shown.

SMILES	D1 ag	DRD3 antagonist	D1 antagonist	D3 ag	D1 PAM
Cc1ccc(NS(=O)(=O)c2cccc(C(=O)NCC(c3cccs3)N(C)C)c2)cc1 (centres undefined)	i	i	i	i	i
Cc1cc(C)cc(NC(=O)C(=O)NC(C)c2ccccc2)c1 (centres undefined)	i	nt	i	i	i
CC(=O)c1cccc(NC(=O)COC(=O)c2ccc(S(C)(=O)=O)c([N+](=O)[O-])c2)c1	i	?	-33.9	i	i
CCCN(CCC)CC(O)COc1ccc2c(c1)OCO2 (centres undefined)	i	i	-45.2	i	i
CC(=O)Nc1ccc(S(=O)(=O)Nc2nc3ccccc3nc2-n2ccc(=NC(=O)c3ccccc3)cc2)cc1	i	i	i	i	i
COC(=O)c1ccc(C23CC4(C2)[C@H](CN(Cc2ccc(C(F)(F)F)cc2)[C@@H]4c2ccccc2)C3c2ccc(C(F)(F)F)cc2)cc1 (some centres undefined)	i	nt	i	nt	i
CC(C)C[C@H](NC(=O)[C@H](Cc1ccccc1)NC(=O)c1cnccn1)B(O)O	nt	nt	nt	i	nt
Cc1cc(Cl)ccc1OCC(=O)NNC(=O)C1CCCO1 (centres undefined)	i	i	i	i	i
CC1CCN(Cc2c(C#N)c3ccccc3n2C)CC1	i	-75	i	i	i
C=CCOc1cccc(C2/C(=C(\O)c3ccc(F)cc3)C(=O)C(=O)N2CCN(C)C)c1 (centres undefined)	i	i	-53	i	i
COC(=O)c1c(-c2ccc(OC)cc2)oc2ccc(-c3cc(OC)c(OC)c(OC)c3)cc12	nt	i	nt	35	nt
O=C(Nc1ccc(N2CCN(C(=O)c3ccco3)CC2)cc1)c1ccc([N+](=O)[O-])cc1Cl	i	i	i	i	i
COc1cccc(NC(=O)Cn2c(=O)n(CCCCC(=O)NCCc3ccccc3)c(=O)c3ccccc32)c1	i	nt	-44	i	i
N/C(=N/O)C(c1ccccc1)c1ccccc1	i	i	-44.2	i	i
Cc1cc(C)c(/C=C/c2onc(C)c2S(=O)(=O)N2CCC(C(=O)NCC(C)c3ccccc3)CC2)c(C)c1 (centres undefined)	i	nt	i	i	i
CCOC(=O)C1=CN(Cc2ccco2)S(=O)(=O)N(CC)C1c1cccc(OC)c1 (centres undefined)	nt	i	nt	i	nt
C#Cc1ccc([C@@H]2C=C(C(=O)O)O[C@H](OCc3ccc(CO)cc3)C2)cc1	i	i	-39	i	i
CNCC/C=C1/c2ccccc2CSc2ccccc21	i	-80.6	-51.4	i	i
COc1ccc(-c2ccc3c(c2)c(-c2cccs2)c(-c2cc(OC)cc(OC)c2)n3C)cc1	i	i	nt	i	i
CCOC(=O)/C(=C\c1cccc(O)c1)c1nc2sc(C)c(C)c2c(=O)[nH]1	i	-57.6	i	i	i
COc1ccccc1N1CC(C)(C)C(=O)N(C(=O)c2ccc(C)cc2)C1=S	i	i	-45	i	i
COc1ccc(NS(=O)(=O)c2ccc3nc(COc4ccc5ccccc5c4)[nH]c3c2)cc1	i	?	i	i	i
CC(Cc1cccs1)NC(=S)Nc1ccc(Cl)cc1 (centres undefined)	i	i	-60	i	i
CC(C)NCCOc1cccc(Br)c1	i	-74.8	i	i	i
O=c1c2oc3ccccc3c2ncn1Cc1ccc(Cl)cc1	i	i	i	i	i
SMILES	D1 ag	DRD3 antagonist	D1 antagonist	D3 ag	D1 PAM
O=C(Nc1ccc(F)cc1F)c1c(C(F)(F)F)ccnc1Oc1cccc(C(F)(F)F)c1	i	-57.9	i	i	i
CCOC(=O)c1c(C)n(-c2ccc(C)cc2)c2ccc(OCC(O)CNCCCO)cc12 (centres undefined)	i	i	i	i	i
COC(=O)c1ccc(OCC2c3cc(OC)c(OC)cc3CCN2C(=O)c2ccccc2C)cc1 (centres undefined)	i	nt	i	i	i
COc1ccc(C(=O)NC2CC3CCCC(C2)N3Cc2ccccc2)cc1 (centres undefined)	i	-108	-49	i	i
C#CCNC(=O)C1=C[C@H](C2CCCCC2)C[C@H](OCc2ccc(CO)cc2)O1	i	i	-35	i	i
COc1ccc(Oc2ncc(CN3CCN(c4ccccc4)CC3)s2)cc1	i	i	i	35	i
CCc1ccccc1N1CCN(S(=O)(=O)c2ccc(F)c(C)c2)CC1	i	i	-37	i	i
COc1cc(/C=C/C(=O)OCC(=O)N2CC(C)OC(C)C2)ccc1OCC#N (centres undefined)	nt	i	nt	i	nt
Cc1nn(C)cc1C(=O)/C=C/c1ccc([N+](=O)[O-])cc1	i	?	i	i	i
CC(C)(C)NCC(O)COc1c(F)cc(Br)cc1F (centres undefined)	i	i	i	i	i
C#CCCCCCCC#CCN(C)C	i	-58.1	i	i	i
C/C(=N\NC(=O)c1ccc(CSc2nncn2C)cc1)c1ccc(Cl)cc1	i	i	-32	i	i
Oc1ccc(C2CNCc3sccc32)cc1O (centres undefined)	92.3	i	-95.8	i	i
COCCCNC(=O)C(=O)NCC(c1ccc2c(c1)OCO2)N1CCOCC1 (centres undefined)	i	nt	i	i	i
CCOc1ccc(CCNC(=O)c2ccc3nc(N4CCOCC4)sc3c2)cc1OCC	i	i	i	i	i
COCc1cc(=O)[nH]c(SCCS(=O)(=O)c2ccc(Cl)cc2Cl)n1	i	-61.7	i	i	i
COc1ccc(-n2ncc(C(C)NS(=O)(=O)c3cc(F)ccc3C)c2C)cc1 (centres undefined)	i	-58	i	i	i
Cc1ccc(Cl)cc1-n1ncc2c(NCCCc3ccccc3)ncnc21	i	nt	-36.3	i	i
Nc1nc(COC(=O)CCC(=O)c2ccccc2)nc(Nc2ccccc2)n1	i	i	-32	i	i
CC(=O)Nc1ccc(NC(=O)COC(=O)/C=C/c2ccc3c(c2)OCO3)cc1	i	i	i	i	nt
COc1cc(/C=C2\CCc3c2nc2ccccc2c3C(=O)O)cc(OC)c1OC	i	i	i	i	i
c1csc(-c2ccc3ccccc3n2)c1	i	i	i	i	i
Cc1cccc(NC(=O)CSc2nc(C)c(CC(=O)c3ccc(Br)cc3)c(C)c2C#N)c1C	i	-53	i	i	i
Cc1ccc(C)c(N2CCN(S(=O)(=O)c3ccc4c(c3)CCN4C(=O)CCC(=O)O)CC2)c1	i	i	-34	i	nt
Cc1onc(-c2c(F)cccc2Cl)c1C(=O)Nc1c(C)n(C)n(-c2ccccc2)c1=O	i	i	i	i	i
O=C(O)CCNC(=O)/C(=C\C=C\c1ccccc1)NC(=O)c1ccccc1	i	i	i	i	i
CN(C)c1ccc(N=C/C=C2/N(C)c3ccccc3C2(C)C)cc1	i	i	-30	i	i
Cc1c(-c2ccc(F)cc2)nc(N)c(C#N)c1-c1ccco1	i	i	-32.9	i	i
